Inconclusive results are not listed. Activity calls are given as the source filed them. Unless noted, no rule for the calls is given here.
Key:
[1] = hit retest on RPL19A-GFP reporter strain – cell-based, S. cerevisiae, flow cytometry, cherry picks, mother/daughter gates, confirmation (AID 2270;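 active = GFP response below 50% of the DMSO control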); details: 3 h, at 10 µM, stronger effect = lower value, 100 = same GFP as DMSO wells
[2] = yeast TOR pathway reporter LAP4-GFP change – cell-based, cherry picks, flow cytometry, mother/daughter gates, confirmation (AID 2271;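 active = GFP response above 150% of the DMSO control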;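 also: ratio of sample to DMSO plate mean so 100% equals DMSO level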); details: S. cerevisiae LAP4-GFP strain, 3 h, at 10 µM, stronger effect = higher value
[3] = TOR pathway CIT2 reporter hit retest – S. cerevisiae, GFP fusion, cherry picks, mother/daughter gates, confirmation (AID 2274;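 active = GFP response above 150% of the DMSO level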); details: S. cerevisiae CIT2-GFP strain, flow cytometry, 3 h, at 10 µM, stronger effect = higher value
[4] = rapamycin-like changes in RPL19A-GFP expression – cell-based, S. cerevisiae, multiplex flow cytometry, primary screen (AID 1862; in the data active = percent of DMSO control GFP below about 86%;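 also: lower values mimic rapamycin by blocking the RPL19A rise seen in DMSO cells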); details: S. cerevisiae RPL19A-GFP strain, flow cytometry fluorescence, 3 h; at 10 µM; stronger effect = lower value
[5] = TOR pathway GLN3 branch reporter MEP2-GFP changes – S. cerevisiae, multiplex flow cytometry, primary screen (AID 1867;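 active = GFP response, as percent of the DMSO control, above the screen-wide mean plus 3 SD, about 139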;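 also: median GFP channel fluorescence of barcode-gated MEP2-GFP cells measured by flow cytometry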); details: S. cerevisiae MEP2-GFP strain, 3 h, at 10 µM, stronger effect = higher value
[6] = TOR pathway RTG branch CIT2 reporter changes – S. cerevisiae, GFP fusion, multiplex flow cytometry, primary screen (AID 1870;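 active = percent response above a set limit, the screen-wide mean plus 3 SD, cut at about 130% in these data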;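 also: barcoded CIT2-GFP strain pooled with four other GFP strains with rapamycin as positive control; median GFP fluorescence per well over plate mean of DMSO wells so 100% = DMSO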); details: S. cerevisiae CIT2-GFP expression, 3 h, at 10 µM, stronger effect = higher value
[7] = TOR pathway LAP4-GFP level changes – S. cerevisiae, multiplex flow cytometry, primary screen (AID 1873;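 active = GFP signal, as percent of the solvent control, above the screen mean plus 3 SD, about 149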); details: S. cerevisiae LAP4-GFP expression, 3 h, at 10 µM, stronger effect = higher value
[8] = reduced mouse 2C T cell binding to pMHC/ICAM-1 vesicles – MLPCN validation set, flow cytometry, LFA-1/ICAM-1 modulator project, pilot screen (AID 2523;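 active = response below a set limit, under 55% cells CD8-positive and vesicle-bound, and CD8 cells' 90th-percentile brightness under 279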;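 as to vesicle binding response: mean PE anti-B7-1 fluorescence of CD8+ cells relative to row control; 100% = QL9-loaded vesicles with DMSO vehicle in the same plate row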); details: 2C mouse CD8+ T cells, at 7 µM, stronger effect = lower value; double positive events: measured here: CD8+/vesicle+ event percentage
[9] = molecular target: Integrin beta-1 (Homo sapiens) + Integrin alpha-4 (Homo sapiens) (UniProt P13612+P05556); experiment: alpha4beta1 integrin LIBS antibody binding reduction – U937 cells, HUTS-21 mAb, flow cytometry, validation set, VLA-4 allosteric modulator project, pilot screen (AID 2674;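 active = inhibition above 50%, about 3 SD of the validation set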;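 also: antibody binding induced by the VLA-4 ligand LDV present at three times its Kd; 0% = LDV ligand with antibody and no compound and 100% = antibody without LDV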); details: HUTS-21 LIBS mAb binding, at 6.7 µM, stronger effect = higher value
[10] = calorie-restriction mimetic ROS inhibitors, yeast – validation compound set, pilot screen (AID 2706;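 active = superoxide response below 65% of plate, a cut near 3 SD across the whole screen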;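 also: yeast exposed to compound for one week at 30 degrees C before staining; 100% = mean of all compound wells on the same plate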); details: S. cerevisiae aging, superoxide DHE fluorescence; at 10 µM; stronger effect = lower value
[11] = molecular target: Beta-adrenergic receptor kinase 1 (Homo sapiens) (UniProt P25098); experiment: GRK2 binders displacing RNA aptamer, biochemical, validation, human GRK2, bead flow cytometry (AID 488806;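 active = aptamer binding inhibition above 30%, about 3 SD of noise from non-fluorescent compounds; inactive = inhibition at or below 30%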); details: bead-bound GRK2, FAM-aptamer displacement, at 10 µM, stronger effect = higher value
[12] = molecular target: AP-2 complex subunit beta (Homo sapiens) (UniProt P63010); experiment: beta-arrestin/AP2 interaction blockers – biochemical, validation set, GST-AP2 beads, flow cytometry, pilot screen (AID 504541;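 active = inhibition above 54%, about 3 SD of non-fluorescent compounds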;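 also: AP2 carries R879A mutation and is captured from E. coli lysate; bead-bound FITC arrestin peptide fluorescence measuring arrestin peptide binding to AP2; 0% = DMSO wells and 100% = excess unlabeled arrestin peptide control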); details: FITC arrestin peptide, at 10 µM, stronger effect = higher value
[13] = cytosolic pH regulators acting via V-ATPase – S. cerevisiae, pHLuorin, HTS validation (AID 504600; in the data active = response above about 15%;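 also: plate controls were DMSO for no effect and reference compound for full effect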); details: V-ATPase proton transport, at 10 µM, stronger effect = higher value
[14] = tested on: anti-desmoglein-3 scFv antibody binding to human DSG3; experiment: blockers of pathogenic pemphigus antibody–desmoglein-3 binding – biochemical, validation compound set, bead-based, flow cytometry, pilot screen (AID 588368;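 active = binding below the plate cutoff, the plate median minus 3 SD, with a reading above zero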;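 also: signal is the median channel fluorescence of bead-bound GFP antibody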); details: Protein G beads, DSG3-Fc, scFv-GFP binding, at 10 µM, stronger effect = lower value
[15] = tested on: Botulinum neurotoxin type F light chain protease (Clostridium botulinum); experiment: Clostridium botulinum type F light chain protease inhibitors, microsphere substrate cleavage, validation (AID 588459); details: multiplex microsphere protease substrate cleavage assay, flow cytometry; at 10 µM; stronger effect = higher value
[16] = molecular target: Botulinum neurotoxin type A (Clostridium botulinum) (UniProt P0DPI0); experiment: BoNT/A light chain protease inhibitors, biochemical, multiplex microsphere flow cytometry, validation set (AID 588460); details: at 10 µM, stronger effect = higher value
[17] = molecular target: Lethal factor (Bacillus anthracis) (UniProt P15917); experiment: Bacillus anthracis lethal factor inhibition, microsphere flow cytometry protease assay, validation at 10 µM (AID 588461); details: multiplex microsphere protease cleavage assay, stronger effect = higher value
[18] = Nile Red efflux blockade in pump-expressing yeast – validation compound set, multiplex, phenotypic, pilot screen (AID 588506;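 active = efflux inhibition above 0.42, the validation set average plus 4 SD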;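 also: Nile Red retained in cells so higher fluorescence means more efflux inhibition; 0 = negative control wells and 1 = enniatin B 25 µM full block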); details: S. cerevisiae pump-expressing triplex, Nile Red efflux flow cytometry; at 10 µM; stronger effect = higher value
[19] = molecular target: ATP-binding cassette sub-family B member 6 (Homo sapiens) (UniProt Q9NP58); experiment: blockers of ABCB6-driven porphyrin uptake – K562-ABCB6 cells, flow cytometry, validation set, pilot screen (AID 588550;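 active = inhibition above the screen-wide mean plus 3 SD, about 51%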;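 also: 0% = DMSO wells and 100% = benzethonium chloride 70 µM positive control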); details: K562-ABCB6 porphyrin accumulation, 1 h, at 10 µM, stronger effect = higher value
[20] = AML differentiation inducers, ER-HoxA9 marrow cells – cell-based, GFP/MAC1 double positive, flow cytometry, validation set, primary screen (AID 588685;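 active = differentiation response of at least 50%, scaled between solvent and reference control, from cells with both markers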;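 also: compound exposure lasts four days before antibody staining and flow analysis; 0% = DMSO wells and 100% = 5 µM fulvestrant positive control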); details: stronger effect = higher value
[21] = measured here: daughter cell gate
[22] = measured here: mother cell gate
[23] = measured here: daughter cell gate response
[24] = measured here: mother cell gate response

AP-2 complex subunit beta (Homo sapiens), sequence (P63010 whole entry, looked up, one chain of several): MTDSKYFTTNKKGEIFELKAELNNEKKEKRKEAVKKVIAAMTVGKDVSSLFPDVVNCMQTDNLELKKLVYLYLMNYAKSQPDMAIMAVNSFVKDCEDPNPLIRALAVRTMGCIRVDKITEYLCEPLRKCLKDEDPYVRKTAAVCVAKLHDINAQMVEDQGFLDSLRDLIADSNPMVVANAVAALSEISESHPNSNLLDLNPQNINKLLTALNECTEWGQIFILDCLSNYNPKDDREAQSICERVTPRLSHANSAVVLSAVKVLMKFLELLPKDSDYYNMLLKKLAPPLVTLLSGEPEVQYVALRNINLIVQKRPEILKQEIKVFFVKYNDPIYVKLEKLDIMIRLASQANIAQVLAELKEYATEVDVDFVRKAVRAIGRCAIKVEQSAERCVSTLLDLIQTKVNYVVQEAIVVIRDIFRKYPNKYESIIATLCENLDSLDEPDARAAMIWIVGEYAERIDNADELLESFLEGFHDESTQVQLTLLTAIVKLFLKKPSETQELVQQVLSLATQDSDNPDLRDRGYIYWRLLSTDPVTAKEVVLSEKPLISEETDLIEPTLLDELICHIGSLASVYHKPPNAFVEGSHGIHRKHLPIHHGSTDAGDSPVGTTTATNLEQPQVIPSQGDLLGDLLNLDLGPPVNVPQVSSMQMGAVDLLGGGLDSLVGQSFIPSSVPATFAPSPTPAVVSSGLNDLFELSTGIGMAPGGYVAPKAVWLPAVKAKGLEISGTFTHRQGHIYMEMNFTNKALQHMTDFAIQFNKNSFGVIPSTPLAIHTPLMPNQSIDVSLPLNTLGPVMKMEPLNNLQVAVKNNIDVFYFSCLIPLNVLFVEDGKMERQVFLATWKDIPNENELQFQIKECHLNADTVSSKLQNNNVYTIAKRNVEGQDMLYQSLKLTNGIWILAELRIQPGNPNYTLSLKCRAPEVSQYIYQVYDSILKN
Beta-adrenergic receptor kinase 1 (Homo sapiens), sequence (P25098 whole entry, looked up): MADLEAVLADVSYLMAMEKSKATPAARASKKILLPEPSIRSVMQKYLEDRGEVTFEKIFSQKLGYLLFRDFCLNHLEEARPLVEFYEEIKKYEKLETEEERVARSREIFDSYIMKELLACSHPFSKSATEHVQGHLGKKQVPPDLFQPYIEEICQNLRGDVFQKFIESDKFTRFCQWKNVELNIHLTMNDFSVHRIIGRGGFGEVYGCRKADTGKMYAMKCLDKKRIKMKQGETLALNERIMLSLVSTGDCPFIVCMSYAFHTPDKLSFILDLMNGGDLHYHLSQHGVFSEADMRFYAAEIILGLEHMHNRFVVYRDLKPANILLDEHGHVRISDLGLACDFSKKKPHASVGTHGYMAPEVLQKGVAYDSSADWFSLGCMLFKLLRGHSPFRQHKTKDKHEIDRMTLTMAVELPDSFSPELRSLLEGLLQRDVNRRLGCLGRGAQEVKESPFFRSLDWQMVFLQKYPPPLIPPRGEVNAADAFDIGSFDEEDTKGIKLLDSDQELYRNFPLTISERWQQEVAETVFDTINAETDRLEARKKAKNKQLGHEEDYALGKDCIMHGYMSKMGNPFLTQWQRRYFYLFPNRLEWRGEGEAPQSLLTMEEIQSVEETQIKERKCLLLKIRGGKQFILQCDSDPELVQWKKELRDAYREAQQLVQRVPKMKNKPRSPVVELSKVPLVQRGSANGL
Integrin beta-1 (Homo sapiens) + Integrin alpha-4 (Homo sapiens), sequence (P05556 whole entry, looked up): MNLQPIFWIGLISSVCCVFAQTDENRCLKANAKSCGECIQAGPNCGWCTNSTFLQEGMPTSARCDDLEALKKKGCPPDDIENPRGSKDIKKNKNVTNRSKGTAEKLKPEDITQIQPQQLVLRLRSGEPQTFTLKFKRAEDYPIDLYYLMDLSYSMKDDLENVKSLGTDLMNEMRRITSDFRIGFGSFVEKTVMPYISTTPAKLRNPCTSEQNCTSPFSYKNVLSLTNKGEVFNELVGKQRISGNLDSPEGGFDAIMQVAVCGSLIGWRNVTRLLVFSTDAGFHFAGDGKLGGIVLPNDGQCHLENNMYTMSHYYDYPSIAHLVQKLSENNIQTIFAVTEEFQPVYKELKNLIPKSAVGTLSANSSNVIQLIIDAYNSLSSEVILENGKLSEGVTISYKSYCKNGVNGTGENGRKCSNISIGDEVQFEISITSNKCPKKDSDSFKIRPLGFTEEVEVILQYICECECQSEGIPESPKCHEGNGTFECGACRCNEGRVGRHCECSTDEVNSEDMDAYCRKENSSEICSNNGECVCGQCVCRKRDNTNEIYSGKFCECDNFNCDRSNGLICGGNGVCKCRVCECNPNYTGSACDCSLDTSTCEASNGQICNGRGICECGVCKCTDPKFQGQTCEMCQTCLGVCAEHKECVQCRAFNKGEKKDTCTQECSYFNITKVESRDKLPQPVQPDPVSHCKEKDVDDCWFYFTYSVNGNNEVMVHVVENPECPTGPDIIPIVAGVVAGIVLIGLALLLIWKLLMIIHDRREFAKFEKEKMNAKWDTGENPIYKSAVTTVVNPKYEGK
Integrin beta-1 (Homo sapiens) + Integrin alpha-4 (Homo sapiens), sequence (P13612 whole entry, looked up): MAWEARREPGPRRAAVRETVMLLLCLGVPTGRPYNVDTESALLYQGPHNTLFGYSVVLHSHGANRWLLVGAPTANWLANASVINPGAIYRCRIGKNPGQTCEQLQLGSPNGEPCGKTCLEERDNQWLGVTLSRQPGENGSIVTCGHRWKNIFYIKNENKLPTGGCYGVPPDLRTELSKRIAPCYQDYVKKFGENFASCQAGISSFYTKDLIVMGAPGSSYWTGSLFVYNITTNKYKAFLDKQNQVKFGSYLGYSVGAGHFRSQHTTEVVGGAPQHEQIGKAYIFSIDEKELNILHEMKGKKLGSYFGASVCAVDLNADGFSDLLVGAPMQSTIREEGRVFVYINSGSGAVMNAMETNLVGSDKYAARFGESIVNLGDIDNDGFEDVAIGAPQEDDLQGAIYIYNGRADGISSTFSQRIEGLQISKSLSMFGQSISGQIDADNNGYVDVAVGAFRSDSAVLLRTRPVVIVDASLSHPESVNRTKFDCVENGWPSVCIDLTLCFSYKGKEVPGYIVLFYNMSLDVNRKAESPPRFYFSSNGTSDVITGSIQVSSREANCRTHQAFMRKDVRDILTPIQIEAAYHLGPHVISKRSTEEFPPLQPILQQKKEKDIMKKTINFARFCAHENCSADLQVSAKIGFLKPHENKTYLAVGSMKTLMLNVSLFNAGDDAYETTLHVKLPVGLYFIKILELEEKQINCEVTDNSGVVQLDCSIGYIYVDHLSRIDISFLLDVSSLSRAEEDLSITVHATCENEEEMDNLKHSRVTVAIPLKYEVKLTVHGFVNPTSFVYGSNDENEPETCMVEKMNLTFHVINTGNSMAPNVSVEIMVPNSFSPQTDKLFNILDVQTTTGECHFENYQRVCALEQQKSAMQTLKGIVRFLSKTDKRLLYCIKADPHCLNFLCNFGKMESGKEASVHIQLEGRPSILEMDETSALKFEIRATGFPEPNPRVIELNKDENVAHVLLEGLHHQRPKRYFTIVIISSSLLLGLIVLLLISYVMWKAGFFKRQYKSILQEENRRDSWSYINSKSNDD
Botulinum neurotoxin type A (Clostridium botulinum), sequence (P0DPI0 whole entry, looked up): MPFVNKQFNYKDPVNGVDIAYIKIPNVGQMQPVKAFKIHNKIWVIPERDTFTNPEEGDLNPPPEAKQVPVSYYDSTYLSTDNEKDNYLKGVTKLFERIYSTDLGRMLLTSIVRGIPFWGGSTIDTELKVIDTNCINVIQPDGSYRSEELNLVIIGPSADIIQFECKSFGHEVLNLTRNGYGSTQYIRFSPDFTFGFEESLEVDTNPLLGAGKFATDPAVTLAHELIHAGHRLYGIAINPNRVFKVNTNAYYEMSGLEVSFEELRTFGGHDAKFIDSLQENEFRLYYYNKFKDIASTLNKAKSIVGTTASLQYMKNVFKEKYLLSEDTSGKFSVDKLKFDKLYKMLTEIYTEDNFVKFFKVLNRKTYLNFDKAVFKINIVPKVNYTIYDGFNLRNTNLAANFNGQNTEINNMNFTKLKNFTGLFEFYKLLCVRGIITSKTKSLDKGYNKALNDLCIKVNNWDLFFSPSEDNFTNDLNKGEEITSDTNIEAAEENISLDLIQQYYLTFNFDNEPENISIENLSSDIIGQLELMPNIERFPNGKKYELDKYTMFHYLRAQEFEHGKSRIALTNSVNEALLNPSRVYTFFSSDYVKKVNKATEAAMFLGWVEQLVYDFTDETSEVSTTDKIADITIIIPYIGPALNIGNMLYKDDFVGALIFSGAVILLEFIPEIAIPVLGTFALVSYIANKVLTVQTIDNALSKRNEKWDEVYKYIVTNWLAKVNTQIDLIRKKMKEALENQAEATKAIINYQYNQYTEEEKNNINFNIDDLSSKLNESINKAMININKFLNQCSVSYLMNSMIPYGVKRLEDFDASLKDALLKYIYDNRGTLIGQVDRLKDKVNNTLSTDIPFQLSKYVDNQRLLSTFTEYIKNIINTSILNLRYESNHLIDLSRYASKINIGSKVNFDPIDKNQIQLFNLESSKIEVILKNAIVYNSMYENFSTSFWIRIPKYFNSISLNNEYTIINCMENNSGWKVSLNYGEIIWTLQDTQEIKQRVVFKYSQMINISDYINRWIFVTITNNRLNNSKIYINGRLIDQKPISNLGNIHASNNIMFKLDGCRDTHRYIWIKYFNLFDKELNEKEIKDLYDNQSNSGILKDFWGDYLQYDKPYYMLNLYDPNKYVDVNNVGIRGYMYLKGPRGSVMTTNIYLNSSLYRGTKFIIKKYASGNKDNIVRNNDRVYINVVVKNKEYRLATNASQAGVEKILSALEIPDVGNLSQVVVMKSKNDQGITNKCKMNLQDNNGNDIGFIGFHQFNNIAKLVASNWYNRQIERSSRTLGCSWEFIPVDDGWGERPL

O=C1NC(=O)N(c2ccccc2)C(=O)/C1=C/c1ccc(Sc2ccccc2)o1
170%: GFP response relative to DMSO [2, 24]
95.2%: GFP response vs DMSO [1, 22]
98.3%: GFP response, % of DMSO [3, 21]
active: GFP response relative to DMSO [2] 177%
inactive: GFP response vs DMSO [1] 99.7% | GFP response, % of DMSO [3] 89.2%
98.5%: GFP response vs DMSO [1, 21]
135%: GFP response relative to DMSO [2, 23]
79.3%: GFP response, % of DMSO [3, 22]

CCN1CC2(COC(=O)c3ccccc3N)CCC(OC)C34C5CC6C(OC)CC(O)(C5C6OC)C(O)(C(OC)C23)C14 (stereo not given)
inactive: percent of DMSO control GFP [4] 91.1% | GFP response vs DMSO [5] 120% | percent response of DMSO control [6] 96.6% | GFP response vs DMSO [7] 86.4% | vesicle binding response [8] 247% | inhibition [9] 5.49% | superoxide response (% of plate) [10] 99.8% | aptamer binding inhibition [11] 2% | inhibition [12] 4.65% | response [13] 5.45% | binding (% of control) [14] 101% | inhibition [15] 1.9% | inhibition [16] 0.1% | inhibition [17] -9.8% | efflux inhibition (fraction of control) [18] -0.42 | inhibition [19] 8% | differentiation response [20] 9.83%
68.8%: double positive events [8]

CC(C)[C@@]1(NC(=O)[C@@H]2C[C@@H]3c4cccc5[nH]cc(c45)C[C@H]3N(C)C2)O[C@@]2(O)[C@@H]3CCCN3C(=O)[C@H](Cc3ccccc3)N2C1=O
74.1%: double positive events [8]
inactive: percent of DMSO control GFP [4] 88.4% | GFP response vs DMSO [5] 132% | percent response of DMSO control [6] 112% | GFP response vs DMSO [7] 84.2% | vesicle binding response [8] 240% | inhibition [9] -14.9% | superoxide response (% of plate) [10] 98.1% | aptamer binding inhibition [11] -3% | inhibition [12] 0.81% | response [13] 1.06% | binding (% of control) [14] 114% | inhibition [15] -9.2% | inhibition [16] -1.6% | inhibition [17] -32% | efflux inhibition (fraction of control) [18] 0.37 | inhibition [19] 9% | differentiation response [20] 4.09%

Nc1ccc(N=Nc2ccccc2)cc1
99.3%: GFP response, % of DMSO [3, 22]
96.2%: GFP response vs DMSO [1, 22]
inactive: GFP response vs DMSO [1] 98.4% | GFP response relative to DMSO [2] 110% | GFP response, % of DMSO [3] 100%
106%: GFP response relative to DMSO [2, 23]
98.4%: GFP response vs DMSO [1, 21]
111%: GFP response relative to DMSO [2, 24]
93.8%: GFP response, % of DMSO [3, 21]

CCOC(=O)C(C)Oc1cc(C)cc2oc(=O)c3c(c12)CCCC3 (stereo not given)
81.8%: double positive events [8]
inactive: percent of DMSO control GFP [4] 95.2% | GFP response vs DMSO [5] 116% | percent response of DMSO control [6] 104% | GFP response vs DMSO [7] 74.8% | inhibition [9] 0.64% | superoxide response (% of plate) [10] 103% | aptamer binding inhibition [11] 5% | inhibition [12] -3.6% | response [13] -8.97% | binding (% of control) [14] 97.6% | inhibition [15] -0.4% | inhibition [16] -1.5% | inhibition [17] 0.6% | efflux inhibition (fraction of control) [18] -0.46 | inhibition [19] 12% | differentiation response [20] -9.01%

Cc1cccn2c(NCC3CCCO3)c(C(C)C)nc12 (stereo not given)
96.5%: GFP response relative to DMSO [2, 23] | GFP response relative to DMSO [2, 24]
105%: GFP response, % of DMSO [3, 22]
inactive: GFP response vs DMSO [1] 99.1% | GFP response relative to DMSO [2] 97.7% | GFP response, % of DMSO [3] 106%
100%: GFP response vs DMSO [1, 21] | GFP response vs DMSO [1, 22]
106%: GFP response, % of DMSO [3, 21]
